From PubChem BioAssay (NCATS)
Results filed as inconclusive are left out. Activity calls are given as the source filed them. Calls come from the whole dose curve; as a rule, active = well fitted curve in the direction sought with a large enough effect; inconclusive = small, poorly fitted or top-dose-only effect, or another doubt; inactive = no such curve, though single readings can be large; an effect the other way counts as inactive or inconclusive. Where a SMILES comes first, the peptide text is derived from it. The star is where a group is joined. AFC = O=c1cc(C(F)(F)F)c2ccc(N*)cc2o1

Key:
[1] = biological target: Glutathione peroxidase 1 (Homo sapiens) (UniProt P07203); assay: Primary qHTS Assay for Inhibitors of Recombinant Selenoprotein Glutathione Peroxidase 1 (GPX1) (AID 1845191); note: nearly all actives have a fitted effect of over 65% in size; note: potency is the fitted concentration of half-maximal effect; for activity, negative = inhibition: % is set by controls: 0 for no effect and ±100 for the full control effect
Outline: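 NADPH consumption tracked by fluorescence at 340/450 nm between t=0 and t=15 min, room temperature. Final mix: 10 nM GPX1, 100 nM glutathione reductase, 1 mM GSH, 0.5 mM NADPH, 0.5 mM cumene hydroperoxide, 0.01% BSA; 30 min compound–enzyme preincubation.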

[2] = biological target: Phospholipid hydroperoxide glutathione peroxidase GPX4 (Homo sapiens) (UniProt P36969); assay: Primary qHTS Assay for Inhibitors of Recombinant Selenoprotein Glutathione Peroxidase 4 (GPX4) (AID 1845192); note: nearly all actives have a fitted effect of over 65% in size; note: potency is the fitted concentration of half-maximal effect; for activity change, negative = inhibition: series mostly up to about 50 µM; % is set by controls: 0 for no effect and ±100 for the full control effect
Outline: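 NADPH consumption followed by fluorescence at 340/450 nm, t=0 and after 15 min at room temperature. Reaction started with cumene hydroperoxide (0.5 mM final) after 30 min compound–GPX4 preincubation; final 200 nM GPX4, 100 nM GR, 1 mM GSH, 0.5 mM NADPH.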

[3] = biological target: Luciferin 4-monooxygenase (Photinus pyralis) (UniProt P08659); assay: Primary firefly luciferase (FLuc) qHTS assay for identification of artifact compounds. (AID 1845220); note: nearly all actives have a fitted effect of over 60% in size;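 for activity change, negative = inhibition: series mostly up to about 54 µM; plate controls were DMSO vehicle for no effect and no enzyme for full effect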
Outline: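 Cell-free, 1536-well qHTS. Buffer pH 7.6 with 0.01% Tween-20 and 0.05% BSA; 10 uM D-luciferin, 10 uM ATP; 10 nM P. pyralis luciferase; luminescence after 5 min.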

[4] = Primary fluorescence-based thiol-reactive (MSTI) qHTS assay for identification of artifact compounds. (AID 1845221); note: nearly all actives have a fitted effect of over 65% in size; note: potency is the fitted concentration of half-maximal effect;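 for activity change, negative = thiol reactive: series mostly up to about 54 µM; thiol-reactive compounds lower the probe fluorescence signal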
Outline: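 A multi-concentration qHTS design tested compounds against 4 uM MSTI, pH 7.4 phosphate-buffered saline. Plates were protected from light for 1 h at room temperature before imaging fluorescence.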

[5] = system: Nanoluciferase (engineered Oplophorus gracilirostris luciferase); assay: Primary Nanoluciferase (NLuc) qHTS assay for identification of artifact compounds. (AID 1845222);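 note: series mostly up to about 54 µM; 0% = DMSO and -100% = no enzyme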
Outline: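 Compounds are pinned into diluted (1:55) conditioned medium of NLuc-expressing S16 cells and held 15 min at room temperature protected from light. Nano-Glo substrate follows, and luminescence is read 5 min later.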

Sequence of Glutathione peroxidase 1 (Homo sapiens) (P07203 whole entry, looked up): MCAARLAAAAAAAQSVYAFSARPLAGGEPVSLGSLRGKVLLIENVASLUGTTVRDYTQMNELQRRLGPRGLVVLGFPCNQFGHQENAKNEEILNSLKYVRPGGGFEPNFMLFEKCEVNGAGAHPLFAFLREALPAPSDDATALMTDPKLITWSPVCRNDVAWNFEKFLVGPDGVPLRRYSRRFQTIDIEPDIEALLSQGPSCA
Sequence of Phospholipid hydroperoxide glutathione peroxidase GPX4 (Homo sapiens) (P36969 whole entry, looked up): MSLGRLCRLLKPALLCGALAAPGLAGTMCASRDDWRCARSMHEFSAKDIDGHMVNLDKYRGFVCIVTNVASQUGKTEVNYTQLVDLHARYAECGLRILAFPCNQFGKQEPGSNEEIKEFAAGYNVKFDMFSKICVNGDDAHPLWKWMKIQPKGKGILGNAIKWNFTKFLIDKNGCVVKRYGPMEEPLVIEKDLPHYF

CC(=O)N[C@@H](CC(C)C)C(=O)N[C@@H](CCC(=O)O)C(=O)N[C@@H](CCC(=O)O)C(=O)N[C@@H](CC(=O)O)C(=O)Nc1ccc2c(C(F)(F)F)cc(=O)oc2c1 (Ac-LEED-{AFC})
active: Potency [1] 22.7 µM | Potency [2] 20.2 µM
inactive: Potency [3] | Potency [4] | Potency [5]

C[C@@H](O)[C@H](N)C(=O)N1CCC[C@H]1C(=O)N1CCC[C@H]1C(=O)N[C@H](C(N)=O)[C@@H](C)O (H-TPPT-NH2)
inactive: outcome [1] inactive [at 9.52 µM] | activity change, negative = inhibition [2] 2.51% [at 9.73 µM] | activity change, negative = inhibition [3] 3.24% [at 11.6 µM] | activity change, negative = thiol reactive [4] -5.11% [at 11.5 µM] | activity, negative = inhibition [5] 4.97% [at 11.6 µM]

COc1cc([C@H]2OC[C@@H]3[C@@H](c4ccc(O[C@@H]5O[C@H](CO)[C@@H](O)[C@H](O)[C@H]5O)c(OC)c4)OC[C@]23O)ccc1O
inactive: Potency [1] | Potency [2] | Potency [3] | Potency [4] | Potency [5]

C[C@@H](Nc1cc(NS(=O)(=O)N2CCC2)nc(SCc2cccc(F)c2F)n1)[C@@H](O)CO
inactive: Potency [1] | Potency [2] | Potency [3] | Potency [4] | Potency [5]

NC(=O)[C@H]1CCCCc2c1[nH]c1ccc(Cl)cc21
inactive: Potency [1] | Potency [2] | Potency [3] | Potency [4] | Potency [5]

C[C@@H]1O[C@@H](O[C@H]2[C@H](OC(=O)[C@]34CCC(C)(C)C[C@H]3C3=CCC5[C@@]6(C)C[C@H](O)[C@H](O[C@@H]7O[C@H](CO[C@@H]8OC[C@H](O)[C@H](O)[C@H]8O)[C@@H](O)[C@H](O)[C@H]7O)C(C)(C)C6CC[C@@]5(C)[C@]3(C)C[C@H]4O)OC[C@@H](O)[C@@H]2O)[C@H](O)[C@H](O[C@@H]2OC[C@](O)(CO)[C@H]2O)[C@H]1O[C@@H]1OC[C@H](O)[C@H](O[C@@H]2OC[C@@H](O)[C@H](O)[C@H]2O)[C@H]1O (stereo not given in full)
inactive: outcome [1] inactive [at 9.52 µM] | activity change, negative = inhibition [2] -0.436% [at 9.73 µM] | outcome [3] inactive [at 11.6 µM] | activity change, negative = thiol reactive [4] 452% [at 11.5 µM] | activity, negative = inhibition [5] 3.55% [at 11.6 µM]

CC1(C)CCCC2(C)C1C(O)C=C(CO)C2(O)C(=O)O (stereo not given)
inactive: Potency [1] | Potency [2] | Potency [3] | Potency [4] | Potency [5]

CC(=O)O[C@@H]1[C@@H](OC(=O)/C=C/c2ccccc2)[C@H](C)O[C@@H](O[C@H]2[C@@H]3C=CO[C@@H](O[C@@H]4O[C@H](CO)[C@@H](O)[C@H](O)[C@H]4O)[C@@H]3[C@@]3(CO)O[C@@H]23)[C@@H]1OC(C)=O
inactive: Potency [1] | Potency [2] | Potency [3] | Potency [4] | Potency [5]

COc1ccc(C[C@H](N)C(=O)N[C@H]2[C@@H](O)[C@H](n3cnc4c(N(C)C)ncnc43)O[C@@H]2CO)cc1
inactive: Potency [1] | Potency [2] | Potency [3] | Potency [4] | Potency [5]

C/C(=C\CO)CC/C=C(\C)C(=O)O[C@H]1[C@H](OC2OC=C(C(=O)O)C3CCC(C)(O)C23)O[C@H](CO)[C@@H](O)[C@@H]1O (stereo not given in full)
active: Potency [4] 11.6 µM
inactive: Potency [1] | Potency [2] | Potency [3] | Potency [5]

CC(C)(O)C1CC=C(C(=O)OCC2OC(Oc3c(O)cc(C(=O)O)cc3O)C(O)C(O)C2O)CC1 (stereo not given)
active: Potency [4] 0.822 µM
inactive: Potency [1] | Potency [2] | Potency [3] | Potency [5]

CNC(=O)c1ccc2cc([C@@]3(O)CCn4cncc43)ccc2c1
inactive: Potency [1] | Potency [2] | Potency [3] | Potency [4] | Potency [5]

C=C1CC2C3(C)C(OC(C)=O)CC(=O)OC(C)(C)C3C(O)C(OC(C)=O)C2(C)C2C(=O)OC(C)C(=O)C12C (stereo not given)
inactive: Potency [1] | Potency [2] | Potency [3] | Potency [4] | Potency [5]

COc1cc(C(C)=O)ccc1O[C@@H]1O[C@H](CO[C@@H]2O[C@@H](C)[C@H](O)[C@@H](O)[C@H]2O)[C@@H](O)[C@H](O)[C@H]1O
inactive: Potency [1] | Potency [2] | Potency [3] | Potency [4] | Potency [5]

CC(O)C(O)/C=C/C=C/C(=O)O[C@@H]1C=C2COC(=O)[C@]2(O)[C@@]2(C)CCCC(C)(C)C12 (stereo not given in full)
inactive: Potency [1] | Potency [2] | Potency [3] | Potency [4] | Potency [5]

Cn1c(=O)c2nc(/C=C/c3cccc(Cl)c3)n(C)c2n(C)c1=O
inactive: Potency [1] | Potency [2] | Potency [3] | Potency [4] | Potency [5]

CC1CCC2(C)C(CC(O)C(O)C23CO3)C1(C)CCC1=CC(=O)OC1O (stereo not given)
inactive: Potency [1] | Potency [2] | Potency [3] | Potency [4] | Potency [5]

CC[C@H](C)/C=C(C)/C=C/C(=O)Cc1cc(O)c(C)c(O)c1C=O
active: Potency [4] 14.7 µM
inactive: Potency [1] | Potency [2] | Potency [3] | Potency [5]
